According to ChEMBL document CHEMBL3988442, “University of Dundee, Small-Polar-MMV Screening Library” (2021):
About 13,000 (27%) of roughly 48,000 compounds showed an effect of 50% or more. The list shows a part of the results.

What follows are molecules tested on Wolbachia pipientis (assay: Anti-Wolbachia Cell-Based Screen). Settings: 5 µM.
Type: functional
Parameters: scale not given: in the data most compounds retested in dose-response had high values

| SMILES | Percent Effect |
| --- | --- |
| Cc1ccc2c(c1)OC(C)(C)CC2NC(=O)C1CCN(S(C)(=O)=O)CC1 (stereo unspecified) | -7.671% |
| CSc1nnc(CNC(=O)Nc2ccccc2F)n1C | 133% |
| CN(CCCc1ccccc1)C(=O)CCc1nc(-c2nnc[nH]2)no1 | -15.35% |
| CCC(=O)N1CCCCC1c1nc(N(C)C)ncc1-c1cc(C)no1 (stereo unspecified) | 127.9% |
| COc1c(CNCCC(=O)NC2CCCC2)c(C(C)C)nn1C | 98.08% |
| CCc1nnc2n1CC(CNCc1nc(-c3ccsc3)no1)CC2 (stereo unspecified) | -16.4% |
| O=C1NCCN1C1CCN(Cc2coc(-c3ccc(F)cc3)n2)CC1 | 91.35% |
| CC(C)Cc1noc(CN2CCCC(Cn3cncn3)C2)n1 (stereo unspecified) | 3.537% |
| COCCOC1CCN(C(=O)NCc2coc3ccccc23)CC1 | -1.148% |
| Cc1n[nH]c(C)c1CC(=O)N1CCC2(CC1)CN(C)CCN2C | -2.947% |
| Cc1nc(C)n(C2CCCN(C(=O)CCOC(C)C)C2)n1 (stereo unspecified) | 104.7% |
| Cc1ccc(CNCc2c[nH]nc2C(C)(C)C)c(OC2CCOC2)c1 (stereo unspecified) | 13.41% |
| CC(=O)N(Cc1ncc(C(C)C)o1)C1CCN(Cc2nccn2C)C1 (stereo unspecified) | -4.268% |
| Cc1cccc(-c2ccc3nc(C4CCN(CC5CC5)CC4)nn3c2)c1.O=C(O)C(F)(F)F | 10.89% |
| Cc1ncc(CN(C)CC2CCCN2c2cccnn2)s1 (stereo unspecified) | 0.5019% |
| CC(C)(C)S(=O)(=O)c1ccc(N2CCN(c3ccccc3)CC2)nn1 | 15.82% |
| COC(=O)CC1C(=O)NCCN1c1nc2c(s1)c(C)nn2C (stereo unspecified) | -2.847% |
| CCOCCNc1nc(C2CCCC2)nc2c1cnn2C | -2.506% |
| c1cnnc(N2CCCC2CNCc2nc3ccccc3o2)c1 (stereo unspecified) | 8.977% |
| CCN(CC)C(CNS(=O)(=O)NCc1ccccc1)c1ccco1 (stereo unspecified) | -8.171% |
| CN(C(=O)c1ccco1)C1CCC(NC(=O)OC(C)(C)C)CC1 (stereo unspecified) | -29.92% |
| CS(=O)(=O)c1ccc(O[C@H]2COCCN(Cc3ccncc3)C2)cc1 | 8.188% |

| SMILES | Percent Effect |
| --- | --- |
| CCC1c2ccccc2CCN1C(=O)c1ccnc(C(=O)OC)c1 (stereo unspecified) | -12.45% |
| O=C(Nc1ccc(S(=O)(=O)Nc2c(F)cccc2F)cc1)N1CCCC1 | -7.034% |
| C[C@@H]1CN(C(=O)CCN2CCCC2)CC[C@@]1(O)C1CCC1 | -5.805% |
| CCc1cnc(CCNS(C)(=O)=O)s1 | 96.32% |
| O=C1CC2(CCN(Cc3ccc(C(F)(F)F)nc3)CC2)CN1 | -10.7% |
| CC(=O)N(Cc1ncc(C)o1)C1CCN(Cc2ccon2)C1 (stereo unspecified) | 139.3% |
| FC(F)(F)c1cc(C2CCN(c3cnccn3)CC2)n2ccnc2n1 | 100.9% |
| CC(C(=O)N1CCCC1)S(=O)(=O)Cc1nc(C(C)(C)C)no1 (stereo unspecified) | 0.9098% |
| Cc1ccc(C(=O)N(C)Cc2csc(Br)c2)c(=O)[nH]1 | 125.8% |
| O=C([C@H]1CCCO1)N1CC[C@@H](O)[C@@H]1Cc1ccccc1 | 97.77% |
| CNC(=O)Cc1csc(NC(=O)C2CSCCC(=O)N2)n1 (stereo unspecified) | 9.778% |
| CCCn1ncc(CN(CCN(C)C)Cc2ccsc2)c1C | 0.1145% |
| CC(CCc1ccccc1)NC(=O)Nc1cnn(CC(N)=O)c1 (stereo unspecified) | -0.3012% |
| CCn1cc(C2CCN(Cc3ccnc(N(C)C)c3)CC2)cn1 | -12.62% |
| CCc1ncncc1C(=O)NCCNC(=O)c1ccc(C)c(F)c1 | 24% |
| Cc1nsc(NC(=O)N2CCCC2C)n1 (stereo unspecified) | -6.715% |
| Cc1ccc2c(n1)N(CCN(C)C)CCN(C(=O)c1cccs1)C2.O=C(O)C(F)(F)F.O=C(O)C(F)(F)F | -13.61% |
| CC(C)Oc1ccccc1C(=O)NC1CC(=O)N(CC(F)(F)F)C1 (stereo unspecified) | -7.447% |
| COc1cccn(CC(=O)N(C)CCSC)c1=O | -16.92% |
| CC(C)(C)c1nc(CN(Cc2cccs2)C2CCS(=O)(=O)C2)no1 (stereo unspecified) | 9.766% |
| CC(C)c1ccc(C(O)CN2CCN(Cc3nccn3C)CC2)cc1 (stereo unspecified) | 94.53% |
| Cc1ccc(-c2ncc(C(=O)NCCS(N)(=O)=O)s2)c(C)c1 | -6.964% |

| SMILES | Percent Effect |
| --- | --- |
| Cc1ccc(C(=O)N2CCc3ncnc(-c4cnn(C)c4)c3CC2)cn1.O=C(O)C(F)(F)F | 114% |
| O=C(CN1CCC(c2ccnn2CCO)CC1)NCc1cccs1 | -0.7289% |
| O=C(NCc1cccc(F)c1)c1cccc(C(=O)N2CCCC2)n1 | 8.268% |
| CCC1CN(C(=O)Nc2cnc3c(cnn3C(C)C)c2)CCO1 (stereo unspecified) | 6.429% |
| CCn1c(C)cc(C(=O)N2CCCC(c3nc(C)no3)C2)c1C (stereo unspecified) | 12.03% |
| O=C(Cc1ccc2c(c1)OCO2)N[C@@H]1CCNC[C@H]1O | -5.906% |
| CCc1ccc(C(=O)NC2CCCN(c3ccn(C)n3)C2=O)o1 (stereo unspecified) | -13.64% |
| CCC(NCc1ccccc1C)c1ccccc1OCC(=O)NC (stereo unspecified) | -1.01% |
| CN(Cc1ccc(F)cc1)CC1(O)CCN(C(=O)c2ccccn2)C1 (stereo unspecified) | 129.8% |
| Cc1ccc(N2CCO[C@@H]3CN(Cc4cccc(C)n4)CC[C@@H]3C2)nn1 | 0.9995% |
| Cc1cnn(CCC(=O)N2CCCC(c3cc(C(N)=O)[nH]n3)C2)c1 (stereo unspecified) | 5.057% |
| COCC(=O)N1CCN(C(=O)C2(c3ccc(C)c(OC)c3)CC2)CC1 | 8.797% |
| COc1cc(OC)c(CNC(=O)NCC(=O)N2CCCC2)c(OC)c1 | 0.1885% |
| O=S(=O)(CCNCc1cccc2c1OCCO2)N1CCOCC1 | -15.52% |
| CC(C)(C)OC(=O)NCC1CCCCN1Cc1cccnc1 (stereo unspecified) | 4.728% |
| CCCc1cc(C(=O)N2CCC3(CCCN(CCO)C3=O)C2)cs1 (stereo unspecified) | -0.6433% |
| O=C([C@@H]1CCO[C@@H]2CCN(CC3CC3)C[C@H]21)N1CCCC1 | -26.98% |
| CN1CCN(C[C@H]2CC[C@@H](Cc3ccc4c(c3)OCO4)O2)CC1 | 5.044% |
| Cc1ccc(Oc2ncccc2CNC(=O)NC2CCCCC2)cn1 | -14.6% |
| O=C1[C@H]2CC[C@H](CN(c3ncnc4ccsc34)C2)N1CC1CC1 | 70.25% |
| Fc1cc(CN2CCOC3(CCOCC3)C2)ccc1OC(F)F | -0.1745% |
| O=C(N1CCOCC1)N1C[C@H]2CC[C@@H]1CN(C1Cc3ccccc3C1)C2 | 12.43% |
